High-throughput results: PubChem, National Center for Advancing Translational Sciences (NCATS)
Shown are actives, neighbours in structure and some others; about 12% of the full set was active somewhere.
PLK1 PBD block: blocks phosphopeptide binding to human PLK1 polo-box domain; P53350; Plk1 PBD binding of FITC phosphopeptide, fluorescence polarization; Potency, µM, for inactives: max response, negative = inhibition, hits mostly inhibitors; hit rate 2.8% among 360,000; AID 720504; note: series mostly up to about 57 µM; % is set by controls: 0 for no effect and ±100 for the full control effect; nearly all actives have a fitted effect of over 65% in size
JMJD2A Tudor: blocks the human JMJD2A Tudor domain. O75164. hit rate 4.4% among 390,000. Potency, µM (top dose mostly 114 µM), inactives show at the highest dose activity change, negative = inhibition, actives largely listed as inhibitors. AlphaScreen JMJD2A-Tudor / H3K4me3 peptide binding. AID 504339; note: % is set by controls: 0 for no effect and ±100 for the full control effect; nearly all actives have a fitted effect of over 50% in size
G9a block: blocks human histone lysine methyltransferase G9a; hit rate 8.8% among 350,000; G9a H3K9 monomethylation, AlphaScreen, 2 h; Potency, µM (highest dose often 102 µM), for the others: at the top dose activity, negative = inhibition, actives largely listed as inhibitors; AID 504332; note: % is set by controls: 0 for no effect and ±100 for the full control effect; nearly all actives have a fitted effect of over 75% in size
Target sequence (Q96KQ7 913-1193 limits assumed): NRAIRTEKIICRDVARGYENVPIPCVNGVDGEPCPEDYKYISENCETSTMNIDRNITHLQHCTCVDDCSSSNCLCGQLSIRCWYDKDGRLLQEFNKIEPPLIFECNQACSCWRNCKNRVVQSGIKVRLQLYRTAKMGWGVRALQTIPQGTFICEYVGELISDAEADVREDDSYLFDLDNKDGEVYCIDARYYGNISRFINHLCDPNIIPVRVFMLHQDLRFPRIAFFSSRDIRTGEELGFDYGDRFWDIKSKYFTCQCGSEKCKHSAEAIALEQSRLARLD
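Methyltransferase reactions run at room temperature for 2 h (20 nM enzyme, 500 nM biotin-H3K9 peptide, 20 uM SAM) after a 15 min compound preincubation; product detected by AlphaScreen beads and anti-H3K9me1 antibody.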
Sfp PPTase inh: Sfp phosphopantetheinyl transferase inhibition; Q9F4F7; Biochemical Sfp PPTase activity, qHTS; Potency, µM, inactives show largest response in the series, negative = inhibition, usual class: inhibitors; hit rate 3.5% among 310,000; AID 1490;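 note: the enzyme is Sfp with the accession as filed and its product quenches rhodamine fluorescence; 0% = enzyme reaction without inhibitor and -100% = no enzyme wells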
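Fluorescence-quenching assay: 15 nM Sfp-PPTase preincubated 15 min at room temperature with compound, then 5 uM rhodamine-CoA and 12.5 uM BHQ-2-labelled YbbR peptide added. Fluorescence (ex 525/em 598 nm) read at start and after 30 min; difference gives rate.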
HP1b chromo inh: inhibitors of HP1-beta chromodomain binding to methylated histone tails. P83916. AlphaScreen HP1-beta / biotin-H3K9me3 peptide binding. Potency, µM (series often up to 114 µM), for the others: at the highest dose activity change, negative = inhibition, actives largely listed as inhibitors. hit rate 0.56% among 390,000. AID 540317; note: nearly all actives have a fitted effect of over 70% in size
Target sequence (P83916 whole entry, looked up): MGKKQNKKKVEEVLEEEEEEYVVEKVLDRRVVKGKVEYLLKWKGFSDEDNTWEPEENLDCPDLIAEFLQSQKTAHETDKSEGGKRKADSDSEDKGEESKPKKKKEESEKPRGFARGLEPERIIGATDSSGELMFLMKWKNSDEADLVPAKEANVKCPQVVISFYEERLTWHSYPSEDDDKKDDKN
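HP1-beta protein (50 nM final) preincubated 30 min at room temperature with biotinylated H3(1-18)K9me3 peptide (50 nM) in PBS pH 7.4, 0.01% Tween-20, then compound added for 30 min. AlphaScreen streptavidin donor/nickel chelate acceptor beads (10 ug/mL final), 30 min dark, luminescence read.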
BAZ2B block: inhibitors of human BAZ2B bromodomain | hit rate 4.4% among 360,000 | Potency, µM (titrated, usually from 114 µM), for the others: top-dose activity change, negative = inhibition, hits mostly inhibitors | AlphaScreen BAZ2B-H3K14Ac peptide displacement | Q9UIF8; note: % is set by controls: 0 for no effect and ±100 for the full control effect; nearly all actives have a fitted effect of over 60% in size
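AlphaScreen displacement of biotin-H3(5-23)K14Ac peptide (50 nM final) from BAZ2B (50 nM final) in PBS pH 7.4, 0.01% Tween-20; complex preformed 30 min RT, then compounds (top 110 uM) 30 min RT, beads 20 min dark.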
Active calls of the source: *; ? = inconclusive; / = no result given; [ ] = another dose, or the depositor's remark. Calls come from the whole dose curve; as a rule, active = well fitted curve in the direction sought with a large enough effect; inconclusive = small, poorly fitted or top-dose-only effect, or another doubt; inactive = no such curve, though single readings can be large; an effect the other way counts as inactive or inconclusive. Potency is the fitted concentration of half-maximal effect.

SMILES	PLK1 PBD block	JMJD2A Tudor	G9a block	Sfp PPTase inh	HP1b chromo inh	BAZ2B block
CCc1ccc(CN(C)C(=O)c2cc(COc3cc(C)c(Cl)c(C)c3)on2)nc1	0%	29%	179%	8%	86%	1%
CCn1c(=O)n(CC)c2cc(N3CCCC3)c(NC(=O)c3ccccc3F)cc21	24µM*	56µM*	40µM*	-16%	?	?
COCCn1c(N)c(N(Cc2ccccc2)C(=O)c2cc(=O)[nH]c3ccccc23)c(=O)[nH]c1=O	-6%	-10%	/	/	13%	/
CN1CCN(S(=O)(=O)c2cccc(C(=O)Nc3cc(Cl)ccc3N3CCOCC3)c2)CC1	-2%	-13%	16µM*	/	15%	-3%
Cc1c(C(c2ccc(N(C)C)cc2)c2c(C)n(C)n(-c3ccccc3)c2=O)c(=O)n(-c2ccccc2)n1C	-19%	-27%	50µM*	-14%	?	?
COc1cccc(-c2nnc3n2N=C(c2cc(OC)ccc2OC)CS3)c1	-1%	-17%	/	-15%	6%	-3%
O=[N+]([O-])c1cccc2ccc(/C=C/c3ccc(F)cc3)nc12	-8%	?	13µM*	2%	-16%	?
O=C(O)/C(=C/c1ccco1)NC(=O)c1ccc(Br)o1	-12%	-26%	45µM*	-14%	13%	-5%
CC(C)N1C(=O)S/C(=C/c2ccc3c(c2)n(C)c(=O)n3C)C1=O	-2%	-22%	6%[59 µM]	12%	6%	12%
C/C(N)=C(/C#N)C(=O)CSc1nnc(Nc2c(C)cccc2C)s1	-20%	56µM*	32µM*	5%	?	-3%
COc1cccc(/C=N/N2CCN(c3ccccc3OC)CC2)c1	-6%	45µM*	?	0%	-24%	?
CC1(C)OCC(CSC2=C(SCC3COC(C)(C)O3)C(=O)c3ncccc3C2=O)O1 (stereo not given)	/	/	/	1.3µM*	/	/
c1ccc(-c2nc(-c3ccccn3)no2)cc1	-10%	-8%	-1%[59 µM]	-6%	11%	7%
CC1=CC(C)(C)[N+](C)(C)c2ccc(C)cc21	3%	?	56µM*	15%	9%	?
O=C1CCc2cc(S(=O)(=O)Nc3cccc(Cl)c3)ccc2N1	/	-11%	/	/	/	/
Cc1ccc(Nc2c(-c3ccc(C)o3)nc3cnccn23)cc1	14µM*	40µM*	32µM*	10µM*	?	?
CC1CC(C)CN(C(=O)CSC2=Nc3ccccc3C3=NC(Cc4c[nH]c5ccccc45)C(=O)N23)C1 (stereo not given)	7%	-3%	?	-6%	105%	-1%
Cn1ccnc1SCC(=O)Nc1sccc1C#N	-18%	-26%	-1%	79µM*	12%	-36%
CCN(CC)Cc1c(O)c(Cl)cc2c(C)cc(=O)oc12	-15%	-33%	?	20%	?	56µM*
CN1c2ccccc2-c2nc(SCC(=O)Nc3ccccc3C(F)(F)F)ncc2S1(=O)=O	/	-11%	2%[59 µM]	/	23%	-3%
CCN(C(=O)CSc1nnc(SC)s1)c1c(N)n(Cc2ccccc2)c(=O)[nH]c1=O	6%	6%	1%[12.7 µM]	/	67%	-1%
CC(C)(C)OC(=O)N(CCc1ccccc1)Cc1ccc(OCc2cccc(NC(=O)C3CC3)c2)cc1	-9%	-11%	/	/	16%	/
Cc1cc(C)cc(NC(=O)CC(C)n2nc(C)cc2C)c1 (stereo not given)	/	-13%	5%[59 µM]	/	14%	-5%
Cc1c(N=Nc2c(-c3ccc([N+](=O)[O-])cc3)[nH]n(C(N)=S)c2=O)cccc1[N+](=O)[O-]	?	?	50µM*	-6%	?	?
O=C(NCc1ccccc1)c1nc[nH]c1C(=O)NCc1ccccc1	-6%	-10%	50µM*	-2%	47%	?
Cc1ccc(S(=O)(=O)N/N=C2/CCCCC2C2CCCCC2)cc1[N+](=O)[O-] (stereo not given)	24µM*	28µM*	?	-7%	?	-2%
COc1ccc(-c2nc(NC(C)=O)sc2-c2ccc(OC)cc2)cc1	-3%	-24%	?	9%	46%	-20%
NC(=O)C1C2C=CC(C2)C1c1ccccc1 (stereo not given)	-4%	3%	/	/	19%[57 µM]	/
